# Data: ChEMBL document CHEMBL2218924, “A broad activity screen in support of a chemogenomic map for kinase signalling research and drug discovery” (Biochem J, 2013)
# Tests used:
# [1] = target: Homeodomain-interacting protein kinase 3 (Homo sapiens) (UniProt Q9H422); details: at 10 µM
# [2] = target: T1, Serine/threonine-protein kinase haspin (Homo sapiens) (UniProt Q8TF76); details: at 1 µM
# T1 sequence (whole entry): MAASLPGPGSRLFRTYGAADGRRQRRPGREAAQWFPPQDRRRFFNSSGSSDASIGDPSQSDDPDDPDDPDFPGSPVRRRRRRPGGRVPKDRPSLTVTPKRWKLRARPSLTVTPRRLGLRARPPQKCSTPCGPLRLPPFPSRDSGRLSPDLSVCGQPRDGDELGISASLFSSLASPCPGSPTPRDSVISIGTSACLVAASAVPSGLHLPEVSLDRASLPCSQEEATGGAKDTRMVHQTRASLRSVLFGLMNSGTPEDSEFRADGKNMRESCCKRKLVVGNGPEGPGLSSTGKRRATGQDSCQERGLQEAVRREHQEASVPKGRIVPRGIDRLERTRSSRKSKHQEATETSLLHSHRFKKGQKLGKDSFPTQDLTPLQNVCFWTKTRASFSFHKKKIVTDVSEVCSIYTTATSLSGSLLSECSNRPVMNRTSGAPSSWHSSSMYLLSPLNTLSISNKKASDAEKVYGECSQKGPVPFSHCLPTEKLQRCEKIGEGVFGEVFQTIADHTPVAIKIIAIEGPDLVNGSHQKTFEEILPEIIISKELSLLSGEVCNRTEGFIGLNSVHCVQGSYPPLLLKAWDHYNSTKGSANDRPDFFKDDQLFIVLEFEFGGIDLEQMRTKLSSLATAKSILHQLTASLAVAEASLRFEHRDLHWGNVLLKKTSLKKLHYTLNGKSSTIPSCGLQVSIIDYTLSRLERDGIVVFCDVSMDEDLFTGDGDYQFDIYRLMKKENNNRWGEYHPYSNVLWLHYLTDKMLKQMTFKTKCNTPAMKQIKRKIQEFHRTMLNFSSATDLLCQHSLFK
# [3] = target: T1, Serine/threonine-protein kinase haspin (Homo sapiens); details: at 10 µM
# [4] = target: Tyrosine-protein kinase HCK (Homo sapiens) (UniProt P08631); details: at 1 µM
# [5] = target: Tyrosine-protein kinase HCK (Homo sapiens) (UniProt P08631); details: at 10 µM
# [6] = target: Tyrosine-protein kinase HCK (Homo sapiens) (UniProt P08631); details: at 1 µM; remark: listed apart in the source
# [7] = target: Tyrosine-protein kinase HCK (Homo sapiens) (UniProt P08631); details: at 10 µM; remark: listed apart in the source
# [8] = target: Insulin-like growth factor 1 receptor (Homo sapiens) (UniProt P08069); details: at 1 µM
# [9] = target: Insulin-like growth factor 1 receptor (Homo sapiens) (UniProt P08069); details: at 10 µM
# [10] = target: T2, Protein kinase C zeta type (Homo sapiens) (UniProt Q05513); details: at 10 µM
# T2 sequence (whole entry): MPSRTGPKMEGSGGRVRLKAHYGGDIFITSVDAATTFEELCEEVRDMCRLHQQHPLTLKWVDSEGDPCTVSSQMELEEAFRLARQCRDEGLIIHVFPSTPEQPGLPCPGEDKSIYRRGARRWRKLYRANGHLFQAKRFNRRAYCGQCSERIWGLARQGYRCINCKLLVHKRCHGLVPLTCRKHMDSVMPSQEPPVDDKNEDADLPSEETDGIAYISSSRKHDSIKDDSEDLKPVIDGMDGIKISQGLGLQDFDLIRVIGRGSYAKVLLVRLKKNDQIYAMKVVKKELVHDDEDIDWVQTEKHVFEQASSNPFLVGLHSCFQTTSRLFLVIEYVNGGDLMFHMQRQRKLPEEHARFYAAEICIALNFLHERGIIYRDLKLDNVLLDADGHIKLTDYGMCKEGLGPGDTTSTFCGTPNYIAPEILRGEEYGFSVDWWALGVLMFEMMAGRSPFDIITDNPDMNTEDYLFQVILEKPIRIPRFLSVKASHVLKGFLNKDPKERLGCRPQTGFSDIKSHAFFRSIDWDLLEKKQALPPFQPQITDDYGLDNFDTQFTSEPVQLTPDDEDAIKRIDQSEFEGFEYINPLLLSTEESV
# Homeodomain-interacting protein kinase 3 (Homo sapiens), sequence (Q9H422 whole entry, looked up): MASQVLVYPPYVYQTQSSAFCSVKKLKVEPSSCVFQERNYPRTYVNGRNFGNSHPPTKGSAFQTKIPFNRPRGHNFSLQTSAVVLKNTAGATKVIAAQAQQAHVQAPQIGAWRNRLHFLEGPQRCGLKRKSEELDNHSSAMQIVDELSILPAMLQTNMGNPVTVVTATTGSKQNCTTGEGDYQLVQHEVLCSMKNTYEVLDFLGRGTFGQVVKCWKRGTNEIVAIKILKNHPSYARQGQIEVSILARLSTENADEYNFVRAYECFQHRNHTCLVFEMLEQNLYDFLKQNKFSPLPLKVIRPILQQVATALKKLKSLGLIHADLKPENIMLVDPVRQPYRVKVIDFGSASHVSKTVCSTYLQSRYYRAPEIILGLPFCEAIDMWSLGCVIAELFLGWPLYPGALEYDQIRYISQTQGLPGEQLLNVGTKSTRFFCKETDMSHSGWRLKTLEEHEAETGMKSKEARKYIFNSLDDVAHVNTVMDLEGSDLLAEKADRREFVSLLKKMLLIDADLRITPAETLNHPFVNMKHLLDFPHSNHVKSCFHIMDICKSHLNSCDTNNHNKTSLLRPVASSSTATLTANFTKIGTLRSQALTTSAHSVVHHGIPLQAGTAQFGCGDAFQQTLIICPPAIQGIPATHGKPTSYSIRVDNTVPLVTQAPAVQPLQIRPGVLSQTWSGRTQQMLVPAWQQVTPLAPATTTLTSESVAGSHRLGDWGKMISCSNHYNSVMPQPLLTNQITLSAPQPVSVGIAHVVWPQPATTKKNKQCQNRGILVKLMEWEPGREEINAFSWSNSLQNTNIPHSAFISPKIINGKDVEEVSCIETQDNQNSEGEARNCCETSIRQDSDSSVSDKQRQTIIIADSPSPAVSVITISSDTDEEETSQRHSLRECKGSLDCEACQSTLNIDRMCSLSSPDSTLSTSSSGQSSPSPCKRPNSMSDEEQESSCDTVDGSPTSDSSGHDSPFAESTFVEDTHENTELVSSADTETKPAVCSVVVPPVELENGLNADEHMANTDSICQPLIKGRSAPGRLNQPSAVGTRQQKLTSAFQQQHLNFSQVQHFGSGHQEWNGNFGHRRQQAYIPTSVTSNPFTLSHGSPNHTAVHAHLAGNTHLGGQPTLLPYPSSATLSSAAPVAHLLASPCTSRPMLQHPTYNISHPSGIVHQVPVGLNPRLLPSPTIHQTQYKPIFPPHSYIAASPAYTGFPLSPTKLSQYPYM
# Tyrosine-protein kinase HCK (Homo sapiens), sequence (P08631 2-526 limits assumed): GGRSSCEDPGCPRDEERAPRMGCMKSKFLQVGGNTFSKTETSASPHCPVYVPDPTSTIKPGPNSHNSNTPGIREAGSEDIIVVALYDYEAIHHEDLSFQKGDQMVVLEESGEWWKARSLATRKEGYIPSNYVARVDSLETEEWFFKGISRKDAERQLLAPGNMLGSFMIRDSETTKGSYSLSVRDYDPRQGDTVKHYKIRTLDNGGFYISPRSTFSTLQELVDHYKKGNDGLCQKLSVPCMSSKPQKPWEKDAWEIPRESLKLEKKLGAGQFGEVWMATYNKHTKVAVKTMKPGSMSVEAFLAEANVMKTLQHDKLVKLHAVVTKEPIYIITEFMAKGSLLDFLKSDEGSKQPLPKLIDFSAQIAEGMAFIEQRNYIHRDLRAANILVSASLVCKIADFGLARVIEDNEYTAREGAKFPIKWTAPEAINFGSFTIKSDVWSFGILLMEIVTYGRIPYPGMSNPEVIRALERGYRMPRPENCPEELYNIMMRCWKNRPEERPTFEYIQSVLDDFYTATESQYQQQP
# Insulin-like growth factor 1 receptor (Homo sapiens), sequence (P08069 31-736 limits assumed): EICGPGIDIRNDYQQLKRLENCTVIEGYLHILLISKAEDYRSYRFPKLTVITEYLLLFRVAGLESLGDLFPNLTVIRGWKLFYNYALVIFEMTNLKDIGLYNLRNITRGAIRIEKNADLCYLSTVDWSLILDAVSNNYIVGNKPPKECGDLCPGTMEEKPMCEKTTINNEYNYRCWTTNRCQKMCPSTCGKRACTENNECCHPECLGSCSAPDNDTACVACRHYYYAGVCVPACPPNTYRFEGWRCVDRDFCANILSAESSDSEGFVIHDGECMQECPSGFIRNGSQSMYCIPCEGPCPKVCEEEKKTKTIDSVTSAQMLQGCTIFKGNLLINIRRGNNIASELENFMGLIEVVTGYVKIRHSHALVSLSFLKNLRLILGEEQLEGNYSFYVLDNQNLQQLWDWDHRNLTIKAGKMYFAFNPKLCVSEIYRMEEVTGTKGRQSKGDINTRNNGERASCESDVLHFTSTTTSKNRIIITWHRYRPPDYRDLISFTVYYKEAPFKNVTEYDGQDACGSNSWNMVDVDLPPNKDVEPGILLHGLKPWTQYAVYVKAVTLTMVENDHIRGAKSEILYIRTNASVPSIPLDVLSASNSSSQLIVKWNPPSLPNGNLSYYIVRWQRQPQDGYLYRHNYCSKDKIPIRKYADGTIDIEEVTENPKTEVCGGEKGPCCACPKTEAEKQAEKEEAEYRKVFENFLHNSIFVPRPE
# Insulin-like growth factor 1 receptor (Homo sapiens), sequence (P08069 741-1367 limits assumed): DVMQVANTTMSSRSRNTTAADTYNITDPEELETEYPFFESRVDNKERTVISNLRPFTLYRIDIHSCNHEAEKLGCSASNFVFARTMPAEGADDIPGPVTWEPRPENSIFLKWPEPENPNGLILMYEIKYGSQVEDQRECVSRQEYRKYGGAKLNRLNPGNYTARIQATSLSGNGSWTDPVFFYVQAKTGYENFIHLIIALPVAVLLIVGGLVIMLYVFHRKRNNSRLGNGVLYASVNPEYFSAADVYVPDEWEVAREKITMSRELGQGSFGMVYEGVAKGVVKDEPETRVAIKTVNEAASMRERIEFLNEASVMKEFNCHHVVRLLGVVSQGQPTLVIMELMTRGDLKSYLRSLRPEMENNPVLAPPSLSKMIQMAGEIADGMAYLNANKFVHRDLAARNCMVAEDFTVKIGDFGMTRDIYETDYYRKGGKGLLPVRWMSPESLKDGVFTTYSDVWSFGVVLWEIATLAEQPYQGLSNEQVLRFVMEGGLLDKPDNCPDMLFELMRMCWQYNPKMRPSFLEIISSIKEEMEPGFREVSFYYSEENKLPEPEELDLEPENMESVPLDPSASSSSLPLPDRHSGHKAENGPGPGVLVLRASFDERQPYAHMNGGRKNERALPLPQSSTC
Compound,residual activity [1] [%],residual activity [2] [%],residual activity [3] [%],residual activity [4] [%],residual activity [5] [%],residual activity [6] [%],residual activity [7] [%],residual activity [8] [%],residual activity [9] [%],residual activity [10] [%]
NC(=O)c1ccc2[nH]c(-c3ccc(Oc4ccc(Cl)cc4)cc3)nc2c1,98,89,96,72,60,96,89,140,98,100
COc1cc2ncnc(Nc3ccc(O)c(Br)c3)c2cc1OC,92,65,24,32,4,29,7,71,73,95
COc1cccc(-c2cc(=O)c3ccccc3o2)c1N,98,118,81,88,87,106,105,91,127,105
COc1ccc(OC)c2c(=S)c3ccccc3[nH]c12,73,114,56,85,70,101,95,103,136,86
Cn1nc2c3c(cccc31)C(=O)c1ccccc1-2,90,41,2,72,53,96,92,111,106,106
Nc1ccc2ncnc(NCCc3ccc(Oc4ccccc4)cc3)c2c1,93,75,23,67,32,97,89,138,114,96
O=C1Nc2ccccc2/C1=C1/Nc2ccccc2/C1=N\OCCC(O)CO (centres undefined),56,13,11,4,0,8,7,25,2,104
CCN(CC)CCCCN1c2ccccc2Oc2ccc(Cl)cc21,99,81,36,101,103,109,112,136,90,112
Oc1ccc(Nc2nc(-c3ccc(Cl)cc3)cs2)cc1,85,88,84,89,69,97,86,120,101,87
Oc1c2ccccc2c2c3c(cccc13)N=N2,19,10,-1,57,27,80,83,91,105,106
O=C(Nc1cccc(Nc2cc(Nc3cccc(C(F)(F)F)c3)ncn2)c1)C1CC1,102,110,82,96,52,98,83,141,115,87
Cc1cc2ncc(-c3ccccc3)nc2cc1C,107,87,83,68,55,105,99,131,144,104
Cn1cnc2cc3c(Nc4cccc(Br)c4)ncnc3cc21,95,108,59,52,21,51,25,145,103,101
Cn1cc(/C=C2\C(=O)Nc3ccc(S(N)(=O)=O)cc32)c2ccccc21,32,101,50,26,5,56,47,118,114,109
N#C/C(=C(\N)Sc1ccc(N)cc1)c1ccccc1C(F)(F)F,86,108,116,67,41,99,108,99,123,105
Oc1ccc(-c2nc(-c3ccc(F)cc3)c(-c3ccncc3)[nH]2)cc1,105,55,10,59,24,98,45,113,141,92
Cc1nc2cc3nc(-c4cccs4)cnc3cc2n1C,97,123,79,92,67,90,34,141,61,109

Compound,residual activity [1] [%],residual activity [2] [%],residual activity [3] [%],residual activity [4] [%],residual activity [5] [%],residual activity [6] [%],residual activity [7] [%],residual activity [8] [%],residual activity [9] [%],residual activity [10] [%]
COc1ccc(S(=O)(=O)N(CCO)c2ccccc2CN(C)C/C=C/c2ccc(Cl)cc2)cc1,102,82,49,87,45,98,90,121,114,–
O=C(O)c1ccc2c3c1cccc3c(=O)n1c3ccccc3nc21,48,91,92,102,81,104,95,68,74,95
O=c1cc(-c2cccc3c2Sc2ccccc2S3)oc(N2CCOCC2)c1,104,94,98,96,82,101,100,100,113,100
CCC(=O)Nc1ccc2ncnc(Nc3cccc(Br)c3)c2c1,99,109,62,82,45,86,66,132,116,119
O=C1NC(=O)/C(=C\c2ccc3nccnc3c2)S1,7,27,3,76,57,105,90,147,114,108
Nc1n[nH]c2nnc(-c3c(-c4ccccc4)nn4ccccc34)cc12,93,128,85,76,40,87,40,85,78,93
Ic1cccc(CSc2nnc(-c3ccncc3)o2)c1,100,104,85,74,56,85,89,96,124,98
O=C1NC(=O)c2c1c1c3ccccc3[nH]c1c1[nH]c3cc(Br)ccc3c21,89,99,72,69,56,97,78,87,91,88
O=C1NC(=O)c2cc(Nc3ccc(F)cc3)c(Nc3ccc(F)cc3)cc21,99,103,41,63,21,87,49,102,108,101
O=Nc1c(-c2c(O)[nH]c3ccccc23)[nH]c2ccccc12,19,26,19,15,5,8,1,37,26,98
O=C1c2ccccc2-[n+]2ccc3c([nH]c4ccccc43)c21,87,73,107,80,57,89,83,59,67,102
COc1ccc(CNc2nc(N(CCO)CCO)nc3c2ncn3C(C)C)cc1,98,104,101,62,56,102,91,90,129,95
CN(C)c1ccc(/C=C2\C(=O)Nc3ccccc32)cc1,94,83,46,76,32,102,77,146,139,101
Cc1ccc(NC2=CC(=O)c3sc(C)nc3C2=O)cc1,97,105,116,85,74,103,99,75,116,102
O=C1Nc2cc(Br)ccc2/C1=C1/Nc2ccccc2/C1=N\O,88,68,49,6,1,1,2,112,127,99
O=c1c2ccccc2[nH]c(=S)n1CCN1CCC(=C(c2ccc(F)cc2)c2ccc(F)cc2)CC1,88,84,52,73,38,101,101,119,104,94
